Experiment [1] in a line: Tanguay_ZF_120hpf_JAW_legacy: (Legacy) Oregon State University Tanguay Lab 120 Hour Post-fertilization zebrafish Assay for Jaw Malformation (AID 2283638). An outline of the steps:
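Binary jaw-malformation call at 120 hpf by brightfield microscopy. Embryos (Tropical 5D strain, chorion removed at 4 hpf) were dosed statically at 6 hpf, one per well, at 28C with 0.64% DMSO. Embryos that died were not scored.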

Experiment [2] can be described thus: Tanguay_ZF_120hpf_OTIC_legacy: (Legacy) Oregon State University Tanguay Lab 120 Hour Post-fertilization zebrafish Assay for Otic Vesicle Malformation (AID 2283639). The method, boiled down: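 Otic vesicle malformation is read as a yes/no morphology call at 120 hpf. Exposure is static at 28C with 0.64% (vol/vol) DMSO; embryos that die are excluded from non-mortality endpoints.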

Experiment [3] is described as follows: Tanguay_ZF_120hpf_BRAI_legacy: (Legacy) Oregon State University Tanguay Lab 120 Hour Post-fertilization zebrafish Assay for Brain Malformation (AID 2283641). The method, boiled down:
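Binary brightfield scoring of brain malformation at 120 hpf in Tropical 5D larvae held under static exposure at 28C (0.64% v/v DMSO), non-mortality endpoints skipped if dead. Positive control: 5uM trimethyltin chloride; fit versus DMSO.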

Experiment [4] is described as follows: Tanguay_ZF_120hpf_SOMI_legacy: (Legacy) Oregon State University Tanguay Lab 120 Hour Post-fertilization zebrafish Assay for Somite Malformation (AID 2283647). The method, boiled down:
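Binary somite-defect scoring at 120 hpf, omitted for embryos that died, in wild-type (Tropical 5D) zebrafish with chorion removed by pronase at 4 hpf; static exposure began 6 hpf, single embryos per well, 28C, 0.64% DMSO; fitted positive versus DMSO.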

Experiment [5] can be described thus: Tanguay_ZF_120hpf_PFIN_legacy: (Legacy) Oregon State University Tanguay Lab 120 Hour Post-fertilization zebrafish Assay for Pectoral Fin Malformation (AID 2283648).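 Note: each larva judged yes or no for fin defect by brightfield with dead larvae skipped.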 An outline of the steps: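 Dechorionated Tropical 5D wild-type zebrafish embryos, one per well, statically exposed from 6 to 120 hpf at 28C with 0.64% DMSO final. Pectoral fin malformation scored present/absent by brightfield at 120 hpf; not scored in dead embryos.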

Experiment [6] is described as follows: Tanguay_ZF_120hpf_CFIN_legacy: (Legacy) Oregon State University Tanguay Lab 120 Hour Post-fertilization zebrafish Assay for Caudal Fin Malformation (AID 2283649). The method, boiled down:
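Binary brightfield scoring of caudal fin defects at 120 hpf after static, light-shielded exposure at 28C from 6 hpf. Tropical 5D embryos, chorion removed with pronase at 4 hpf, final DMSO 0.64%.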

A short description of experiment [7]: Tanguay_ZF_120hpf_CIRC_legacy: (Legacy) Oregon State University Tanguay Lab 120 Hour Post-fertilization zebrafish Assay for Circulatory Malformation (AID 2283651). The method, boiled down: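 Using wild-type Tropical 5D zebrafish, we exposed dechorionated embryos from 6 to 120 hpf in embryo medium with 0.64% DMSO. Circulatory defects were scored as present or absent; 5uM trimethyltin chloride served as positive control.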

Experiment [8] is described as follows: Tanguay_ZF_120hpf_SWIM_legacy: (Legacy) Oregon State University Tanguay Lab 120 Hour Post-fertilization zebrafish Assay for Swim Bladder Malformation (AID 2283654).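 Note: swim bladder malformation in each larva scored yes or no under brightfield.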 The method, boiled down:
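Dechorionated wild-type Tropical 5D zebrafish embryos, one per well from 6 hpf, were statically exposed at 28C until 120 hpf in 0.64% DMSO. Swim bladder malformation scored as present/absent by brightfield microscopy; not scored in dead larvae.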

The nature of experiment [9]: Tanguay_ZF_120hpf_NC_legacy: (Legacy) Oregon State University Tanguay Lab 120 Hour Post-fertilization zebrafish Assay for Notochord and Tail Malformation (AID 2283656). An outline of the steps:
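Dechorionated 5D zebrafish, 1/well from 6 hpf; static exposure to 120 hpf, 28C, sealed, dark; final DMSO 0.64% v/v. NC scored binary (present/absent); dead embryos not scored. Fit vs DMSO baseline, gain direction.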

The test system of experiment [10] is Thyroperoxidase (TPO), gene 54314. The experiment is described as follows: CCTE_Simmons_AUR_rTPO: CCTE's Amplex UltraRed Assay for Thyroperoxidase (TPO) Inhibition, Simmons Lab (AID 2283662).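 For AC50: potency for loss of signal meaning inhibition of peroxidase activity.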 The method, boiled down:
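Endpoint is decreased Amplex UltraRed fluorescence after a 30-min, 37C reaction of rat thyroid microsomes with 300 uM H2O2. Eight test concentrations (5 nM–87.5 uM final) in 0.5% DMSO, three biological replicates each.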

Experiment [11] in a line: CCTE_Simmons_CellTiterGLO_HEK293T: Viability Assessment in CCTE's Assays for Thyroperoxidase (TPO) Inhibition, Simmons Lab (AID 2283665). The method, boiled down:
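Cytotoxicity counter-screen: human HEK293T cells in low-serum (1% FBS) medium receive test chemical, 5 nM to 87.5 uM final, for 24 h; ATP is quantified by luciferase luminescence.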
(In general: ATP-based viability assays read luminescence as a measure of living cells.)

Experiment [12] is described as follows: Tanguay_ZF_120hpf_TR_legacy: (Legacy) Oregon State University Tanguay Lab 120 Hour Post-fertilization zebrafish Assay for Touch Response (AID 2283667). An outline of the steps:
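Tropical 5D wild-type zebrafish embryos statically exposed to 120 hpf at 28°C, sealed and dark-covered, 0.64% DMSO final; touch response scored as present/absent by brightfield microscopy at 120 hpf. Trimethyltin chloride 5 uM positive control; dead embryos not scored.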

Experiment [13] in a line: Tanguay_ZF_120hpf_PE_legacy: (Legacy) Oregon State University Tanguay Lab 120 Hour Post-fertilization zebrafish Assay for Pericardial Edema (AID 2283640). The method, boiled down: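 Scoring was binary, by brightfield microscopy at 120 hpf, and skipped where mortality occurred. Wild-type embryos were kept under sealed, foil-covered static exposure at 28C in 0.64% (vol/vol) DMSO.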

Experiment [14] in a line: Tanguay_ZF_120hpf_PIG_legacy: (Legacy) Oregon State University Tanguay Lab 120 Hour Post-fertilization zebrafish Assay for Pigmentation Malformation (AID 2283650). An outline of the steps: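 Dechorionated Tropical 5D wild-type embryos, one per well from 6 hpf, statically exposed at 28C in the dark until 120 hpf, 0.64% DMSO final. Pigmentation scored present/absent by brightfield microscopy; dead embryos not scored; fitted versus DMSO.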

Experiment [15] can be described thus: Tanguay_ZF_120hpf_TRUN_legacy: (Legacy) Oregon State University Tanguay Lab 120 Hour Post-fertilization zebrafish Assay for Truncated Body (AID 2283655). An outline of the steps: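 Binary presence/absence of truncated body is recorded at 120 hpf by brightfield, with non-mortality endpoints skipped after death. Exposure is static from 6 hpf in sealed dark plates at 28C, using dechorionated wild-type zebrafish, 0.64% DMSO.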

Read-out in experiment [16]: kallikrein-3 (KLK3), KLK3 (gene 354)
Kind of experiment: LTEA_HepaRG_KLK3: Life Technologies and Expression Analysis (LTEA) Assay for kallikrein-3 (KLK3) using HepaRG (AID 2283652; active = hit-call score of the fitted dose curve at least 0.9, where 1 is the maximum; inactive = score below 0.9). Particulars: mRNA level, 48 h; actives raise or lower the signal. The method, boiled down: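 Differentiated human HepaRG cells in serum-free induction medium exposed 48 h in duplicate, eight-point half-log series from 100 uM in 0.5% DMSO. KLK3 mRNA by qRT-PCR, normalised to ACTB, GAPDH, POLR2A; bidirectional fit versus DMSO.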

Read-out in experiment [17]: solute carrier (SLC22A6), SLC22A6 (gene 9356)
The experiment is described as follows: LTEA_HepaRG_SLC22A6: Life Technologies and Expression Analysis (LTEA) Assay for solute carrier (SLC22A6) using HepaRG (AID 2283653; active = hit-call score of the fitted dose curve at least 0.9, where 1 is the maximum; inactive = score below 0.9). As to conditions: mRNA level, 48 h; actives raise or lower the signal. The method, boiled down:
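SLC22A6 transcript was measured by TaqMan qRT-PCR, normalized to three housekeeping genes, after 48 h duplicate exposure of HepaRG cells (100 uM top, half-log steps, 0.5% DMSO); bidirectional fit against vehicle.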

Read-out in experiment [18]: solute carrier (SLC10A1), SLC10A1 (gene 6554)
Kind of experiment: LTEA_HepaRG_SLC10A1: Life Technologies and Expression Analysis (LTEA) Assay for solute carrier (SLC10A1) using HepaRG (AID 2283657; active = hit-call score of the fitted dose curve at least 0.9, where 1 is the maximum; inactive = score below 0.9). Particulars: mRNA level, 48 h; actives raise or lower the signal. The method, boiled down: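 HepaRG cells (single lot) exposed 48 h in serum-free induction medium, 8-point half-log series from 100 uM top in 0.5% DMSO, duplicate. SLC10A1 mRNA by qRT-PCR normalised to ACTB, GAPDH, POLR2A; bidirectional fit versus DMSO.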

Read-out in experiment [19]: matrix metalloproteinase-1 (MMP1), MMP1 (gene 4312)
Kind of experiment: LTEA_HepaRG_MMP1: Life Technologies and Expression Analysis (LTEA) Assay for matrix metalloproteinase-1 (MMP1) using HepaRG (AID 2283658; active = hit-call score of the fitted dose curve at least 0.9, where 1 is the maximum; inactive = score below 0.9). As to conditions: mRNA level, 48 h; actives raise or lower the signal. An outline of the steps: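 qRT-PCR (TaqMan, Fluidigm arrays) of MMP1 transcript, normalized against three housekeeping genes and fitted in both directions relative to 0.5% DMSO vehicle. Human HepaRG cultures received duplicate 48 h exposures across 8 points, highest 100 uM with half-log steps.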

Read-out in experiment [20]: Cytochrome P450 (CYP24A1_1), CYP24A1 (gene 1591)
Kind of experiment: LTEA_HepaRG_CYP24A1_1: Life Technologies and Expression Analysis (LTEA) Assay for Cytochrome P450 (CYP24A1_1) using HepaRG (AID 2283671; active = hit-call score of the fitted dose curve at least 0.9, where 1 is the maximum; inactive = score below 0.9). As to conditions: mRNA level, 48 h; actives raise or lower the signal. An outline of the steps: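 Differentiated human HepaRG cells in serum-free induction medium, exposed 48 h in duplicate to eight half-log concentrations from 100 uM top, 0.5% DMSO. Transcript measured by TaqMan qRT-PCR, normalised to ACTB, GAPDH, POLR2A; bidirectional fitting versus DMSO.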

Molecules are shown by their SMILES. Results filed as inconclusive are left out. The source made the active and inactive calls. Rule for the calls, unless noted: active = hit-call score of the fitted dose curve at least 0.9, where 1 is the maximum; inconclusive = response in the unintended direction; inactive = score below 0.9.

For the compound `C[C@]12C=CC(=O)C=C1CC[C@@H]1[C@@H]2C(=O)C[C@@]2(C)[C@H]1CC[C@]2(O)C(=O)CO`, the result in experiment [1], in experiment [2], in [3], in experiment [4], in experiment [5] and in experiment [6] was inactive. Besides, the compound was called inactive in experiment [7], in experiment [8], in experiment [9], in experiment [10], in [11] and in [12].
Consider `CCCCCC(=O)O`, for which the call in experiment [1], in experiment [2], in experiment [13], in experiment [3], in [5] and in experiment [6] was inactive. Further, the result in experiment [14], in experiment [7], in [8], in experiment [15], in experiment [9] and in experiment [12] was inactive.
Regarding `C1CCC(SSC2CCCCC2)CC1`, the result in [1], in experiment [2], in [13], in [3], in experiment [5] and in experiment [6] was inactive. The call in [16], in experiment [17], in experiment [15], in experiment [9], in experiment [18] and in experiment [19] was inactive. Moreover, the outcome in experiment [20] was inactive.
Regarding `CC1(C)NC(=O)NC1=O`, the call in [1], in experiment [2], in [13], in experiment [5], in [6] and in [8] was inactive. In addition, the result in experiment [15] and in [9] was inactive.
Take `c1cc(-c2ccncc2)ccn1`: the outcome in experiment [1], in experiment [2], in experiment [13], in [3], in [5] and in [14] was inactive. The result in experiment [7], in experiment [8], in experiment [9] and in experiment [12] was inactive.
As for `CC=Cc1ccc(O)c(OC)c1`, the compound was called inactive in experiment [1], in [2], in [13], in experiment [5], in experiment [6] and in experiment [14]. For the same compound, the compound was called inactive in [8], in experiment [9] and in [11]. In addition, the AC50 – broadly, the midpoint of the concentration-response curve, whichever way the signal moves – in [10] is 6.14 µM (active).
With `Nc1ccc(S(=O)(=O)c2ccc(N)cc2)cc1`, the result in experiment [1], in [2], in experiment [5], in experiment [6], in experiment [14] and in experiment [7] was inactive. In addition, the compound was called inactive in experiment [8], in experiment [15], in [9], in [11] and in experiment [12]. For the same compound, in [10], the AC50 is 6.89 µM (active).
Take `CNCc1cc(F)ccc1Oc1ccc(Cl)c(Cl)c1`: the compound was called inactive in [1], in experiment [2], in experiment [3], in [5], in experiment [6] and in [14]. The call in [8] and in [9] was inactive.
Take `CNC(=O)[C@H]1O[C@@H](n2cnc3c(NCc4cc(Cl)ccc4OCc4cc(C)no4)ncnc32)[C@H](O)[C@@H]1N`: the result in experiment [1], in [2], in [13], in experiment [6], in experiment [14] and in experiment [7] was inactive. Also, the outcome in experiment [15], in experiment [9], in experiment [10] and in experiment [12] was inactive.
`C[Si]1(C)O[Si](C)(C)O[Si](C)(C)O[Si](C)(C)O1`: the compound was classed as inactive in [1], in experiment [2], in experiment [13], in experiment [3], in [5] and in experiment [6]. Further, the call in experiment [14], in [8], in experiment [15], in experiment [9] and in experiment [12] was inactive.
For the compound `CC(C)c1ccc(C(=O)N=C(N)N)cc1S(C)(=O)=O`, the result in [1], in [2], in experiment [13], in [3], in [5] and in [6] was inactive. For the same compound, the compound was called inactive in experiment [14], in experiment [7], in experiment [8], in [15] and in [12].
Consider `CCCCCCOCCO`, for which the call in experiment [1], in [2], in experiment [13], in experiment [3], in experiment [5] and in [7] was inactive. Moreover, the compound was classed as inactive in [8] and in [15].

Source of the values: PubChem BioAssay (EPA / NIEHS).
